Out of some 1,000 compounds screened, about 25 (2%) were called active. The list is a sample of the results. A number with no mark means an inactive call.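 The calls were made as follows: active = fitted rise in melting shift crosses a set limit at or below the top valid dose tested; inconclusive = flat fit at mid-level activity, or a poor quality fit; inactive = the rest.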
target: Fibroblast growth factor 22 (Homo sapiens) (UniProt Q9HCT0); experiment: binders of human FGF22 protein, dose response, FGF22 synaptogenesis inhibitor project, biophysical, thermal shift, cherry-pick retest (AID 720646); conditions: recombinant FGF22 thermal shift, SYPRO orange fluorescence; series mostly up to 38 µM; thermal shift activity: at the top concentration
Sequence (Q9HCT0 whole entry, looked up): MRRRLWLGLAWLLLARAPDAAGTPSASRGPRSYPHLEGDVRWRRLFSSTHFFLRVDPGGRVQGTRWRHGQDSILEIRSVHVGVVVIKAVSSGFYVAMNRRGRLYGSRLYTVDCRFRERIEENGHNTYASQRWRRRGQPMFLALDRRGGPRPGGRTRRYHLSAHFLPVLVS

| SMILES | thermal shift activity |
| --- | --- |
| O=C(N/N=C/c1ccc(OCc2ccccc2)cc1)c1ccc(O)cc1 | 0.406 °C (ΔTm) |
| CN1C(=O)c2cc(NC(=O)c3cccc(F)c3)ccc2OC[C@@H]2O[C@H](CC(=O)N3CCc4ccccc4C3)CC[C@@H]21 | -0.043 °C (ΔTm) |
| CNC[C@@H]1Oc2ccc(NC(=O)C3CCCCC3)cc2C(=O)N([C@@H](C)CO)C[C@H]1C | 0.124 °C (ΔTm) |
| O=C(c1ccccc1F)N1CC(=O)N2[C@H](C1)[C@H](c1ccc(-c3ccc(F)cc3)cc1)[C@@H]2CO | 0.074 °C (ΔTm) [at 42 µM] |
| CCCCN1CC(N2CCN(Cc3cccc(C)c3)CC2)CS1(=O)=O (stereo unspecified) | 0.068 °C (ΔTm) |
| O=C(Cc1cccnc1)N[C@H]1CC[C@H](CCn2cc(-c3ccccc3F)nn2)O[C@H]1CO | -0.057 °C (ΔTm) |
| CC(=O)NC[C@@H]1[C@@H](c2ccccc2)[C@@H](CO)N1C(=O)Cc1cccnc1 | 0.101 °C (ΔTm) [at 42 µM] |
| O=S(=O)(ON(c1ccccc1)S(=O)(=O)c1ccccc1)c1ccccc1 | -0.012 °C (ΔTm) |
| O=C1C=CCCN1C(=O)/C=C/c1ccc(F)cc1 | 0.081 °C (ΔTm) |
| CC(=O)N1c2ccc(S(=O)(=O)N3CCC(C(=O)NCc4ccc(F)cc4)CC3)cc2CC1C (stereo unspecified) | -0.036 °C (ΔTm) |
| CCCOc1ccc(NC(=O)CC2C(=O)N(C)C(=S)N2Cc2ccc3c(c2)OCO3)cc1 (stereo unspecified) | 0.387 °C (ΔTm) |
| Cc1cccc(S(=O)(=O)N2C[C@@H](O)COC[C@H]3O[C@H](CC(=O)Nc4ccc(-c5ccccc5)cc4)CC[C@@H]32)c1 | 0.095 °C (ΔTm) [at 42 µM] |
| Cc1c(CCO)sc[n+]1CC(=O)OC12CC3CC(CC(C3)C1)C2 | 0.104 °C (ΔTm) |
| COc1cc(NC(=O)c2ccc3c(c2)OCO3)ccc1NC(=O)c1cccs1 | -0.041 °C (ΔTm) |
| O=C(N[C@@H]1C=C[C@H](CC(=O)N2CCCCC2)O[C@H]1CO)c1cccc(F)c1 | 0.341 °C (ΔTm) |
| CS(=O)(=O)c1ccc2nc(NC(=O)c3ccc(Cl)nc3)sc2c1 | -0.002 °C (ΔTm) |
| CC(=O)Nc1ccc(S(=O)(=O)N(CCc2ccccc2)CC(=O)N/N=C/c2ccc(C(=O)O)cc2)cc1 | -0.035 °C (ΔTm) |
| COCCN(C(=O)C(C)C)c1nnc(-c2ccc(C(C)(C)C)cc2)s1 | -0.088 °C (ΔTm) |
| Cc1ccc(NC(=O)Nc2cccnc2)cc1 | -0.039 °C (ΔTm) |
| CN1C(=O)c2cccc3c(N)ccc(c23)C1=O | 0.092 °C (ΔTm) |
| O=C(N/N=C/c1ccc([N+](=O)[O-])cc1)c1c[nH]c2ccccc12 | -0.096 °C (ΔTm) |
| O=C(Nc1ccccc1F)N1[C@H](CO)[C@H]2c3ccccc3NC[C@H]21 | 0.198 °C (ΔTm) [at 42 µM] |
| C[C@@H]1CN([C@@H](C)CO)S(=O)(=O)c2ccc(-c3ccncc3)cc2O[C@@H]1CN(C)C(=O)Nc1ccc(F)cc1 | 0.267 °C (ΔTm) |
| O=C(NN1C(=O)C2C3C=CC(O3)C2C1=O)c1ccccc1 (stereo unspecified) | 0.049 °C (ΔTm) |
| COc1ccccc1C(=O)NNC(=O)c1ccc(NC(=O)c2ccccc2)cc1 | -0.044 °C (ΔTm) |
| NS(=O)(=O)c1cccc(NC(=O)COC(=O)c2cc([N+](=O)[O-])ccc2N2CCCC2)c1 | -0.13 °C (ΔTm) |

| SMILES | thermal shift activity |
| --- | --- |
| COc1ccccc1NC(=O)N1[C@H](C#N)[C@H](c2ccccc2)[C@H]1CO | 0.093 °C (ΔTm) [at 42 µM] |
| OC[C@H]1[C@H](c2ccc(-c3cccnc3)cc2)[C@H]2CN(Cc3ccccn3)CCCCN21 | -0.103 °C (ΔTm) |
| O=C(Nc1nnc(-c2ccccc2F)s1)c1ccccc1F | 0 °C (ΔTm) |
| C[C@H]1CN([C@@H](C)CO)C(=O)Cc2cc(NC(=O)Cc3cn(C)c4ccccc34)ccc2O[C@@H]1CN(C)Cc1ccccc1 | 0.039 °C (ΔTm) [at 42 µM] |
| CC(C)NC(=O)N(C)C[C@@H]1Oc2c(NC(=O)c3nc4ccccc4s3)cccc2C(=O)N([C@H](C)CO)C[C@H]1C | 0.02 °C (ΔTm) [at 42 µM] |
| O=C(C[C@H]1CC[C@H]2[C@@H](COC[C@H](O)CN2S(=O)(=O)c2cccc(Cl)c2)O1)Nc1ccccc1 | 0.156 °C (ΔTm) [at 42 µM] |
| COc1ccc(-c2ccc([C@H]3[C@H]4CN(C(=O)c5ccc6c(c5)OCO6)CCCCN4[C@H]3CO)cc2)cc1 | 0.291 °C (ΔTm) [at 42 µM] |
| O=C(N/N=C/c1c[nH]c2ccccc12)c1cc2ccccc2o1 | -0.119 °C (ΔTm) |
| COc1cc([N+](=O)[O-])ccc1NC(=O)CN1CCCC1 | -0.034 °C (ΔTm) |
| COCC(=O)Nc1ccc2c(c1)OC[C@H](C)N(C)C[C@@H](C)[C@@H](OC)CN(C)C2=O | 0.077 °C (ΔTm) [at 42 µM] |
| Cc1ccc(S(=O)(=O)NCCC(=O)Nc2ccc(C)c(Cl)c2)cc1C | 0.145 °C (ΔTm) |
| COc1ccc(-c2cc(=O)oc3cc(OCC(=O)N[C@@H](Cc4c[nH]c5ccccc45)C(=O)O)ccc23)cc1 | 0.161 °C (ΔTm) |
| C[C@H]1CN([C@@H](C)CO)S(=O)(=O)c2ccc(C3=CCCC3)cc2O[C@H]1CN(C)C(=O)Nc1ccc2c(c1)OCO2 | 0.148 °C (ΔTm) [at 42 µM] |
| O=C(C[C@H]1C[C@@H]2c3cc(NC(=O)Nc4ccc(C(F)(F)F)cc4)ccc3O[C@@H]2[C@@H](CO)O1)NCC1CC1 | -0.054 °C (ΔTm) [at 10 µM] |
| CC(C)(C)N1C(=O)c2c(C(=O)OCc3ccccc3)[nH]c(-c3ccccc3)c2C1=O | 0.1 °C (ΔTm) |
| Cc1ccc(S(=O)(=O)Nc2nc3ccccc3s2)cc1[N+](=O)[O-] | -0.171 °C (ΔTm) |
| O=C(N/N=C/c1ccc(Cl)c(Cl)c1)c1ccc2nc[nH]c2c1 | 0.006 °C (ΔTm) |
| O=C(COc1ccc([N+](=O)[O-])cc1)Nc1cccc(C(=O)Nc2ccccc2C(=O)O)c1 | 0.358 °C (ΔTm) |
| O=C(NCCc1c[nH]c2ccccc12)C(=O)NCC1CCCO1 (stereo unspecified) | -0.166 °C (ΔTm) |
| Cc1ccc(NC(=O)O/N=C/c2cccc([N+](=O)[O-])c2)cc1 | -0.042 °C (ΔTm) |
| Cc1ccc(S(=O)(=O)N(C)C[C@@H]2Oc3cc(C4=CCCC4)ccc3S(=O)(=O)N([C@@H](C)CO)C[C@@H]2C)cc1 | 0.058 °C (ΔTm) [at 42 µM] |
| CCn1ccnc1CN(C)C(=O)c1ccc2nc(Cc3ccc(OC)cc3)oc2c1 | 0.081 °C (ΔTm) |
| C[C@@H]1CCCCO[C@@H](CN(C)Cc2ccncc2)[C@H](C)CN([C@H](C)CO)C(=O)c2cc(NC(=O)Cc3ccccc3)ccc2O1 | 0.059 °C (ΔTm) |
| C[C@@H]1CN([C@H](C)CO)S(=O)(=O)c2ccc(-c3ccncc3)cc2O[C@@H]1CN(C)C(=O)Nc1ccc(C(F)(F)F)cc1 | -0.536 °C (ΔTm) |
| CC(C)NC(=O)N1C[C@@H]2[C@H](c3ccccc31)[C@H](CO)N2C(=O)c1ccccn1 | 0.17 °C (ΔTm) [at 42 µM] |

From PubChem BioAssay AID720646 (Broad Institute, 2013)
